Reference: the supplement of paper PMC10849652
The full data set covers some 7,900 targets. This sample favours those with a hit. About 0.6% of all pairs of compound and target were hits.

Tests used:
Assay in all cases: log2 fold change, soluble protein after heating vs DMSO (PISA); higher = thermal stabilisation; K562 cells, 10 uM, 30 min; active = over 0.2 and 3.5 SD of the protein, either way, in both replicates (recomputed)
[1] = compound: C1=CC=C(C=C1)[C@H](COC2=CC3=C(C=C2)NC(=O)N3)NC(=O)C4=CC=CN(C4=O)CC5=CC(=C(C=C5)F)F
How it was run: (§1)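 K562 cells at 2×10^6 cells/mL were given 10 μM compound for 30 min. Aliquots then went through 3 min of heating across 48°C-58°C, were pooled, and were extracted in PBS with 0.5% NP-40 at 4°C, and the supernatant after 21,000xg for 90 min was quantified by TMTpro 16plex LC-MS/MS with channel sums equalised. Thermal stability relative to control samples, from duplicates, is given as log2 fold change.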

[2] = compound: CC1=C(SC2=C1C(=N[C@H](C3=NN=C(N32)C)CC(=O)N)C4=CC=C(C=C4)Cl)C
How it was run: as §1

[3] = compound: CC1=C2C(=CC=C1)N=C(N(C2=O)C3=CC=CC=C3C)CN4C=NC5=C(N=CN=C54)N
How it was run: as §1

[4] = compound: Cc1sc2c(c1C)C(c1ccc(Cl)cc1)=N[C@@H](CC(=O)OC(C)(C)C)c1nnc(C)n1-2
How it was run: as §1

[5] = compound: c1ccc([C@@H]2C[C@H]2NC2CCNCC2)cc1
How it was run: as §1

Measured: log2 fold change

GSTP1 (UniProt P09211)
inactive: [1] -0.013 | [2] 0.039 | [3] 0.005 | [4] -0.013 | [5] -0.016

HIP1R (UniProt O75146)
inactive: [1] -0.038 | [2] 0.061 | [3] 0.1 | [4] -0.031 | [5] -0.02

HSPA8 (UniProt P11142)
inactive: [1] -0.019 | [2] -0.032 | [3] -0.02 | [4] 0.005 | [5] -0.008

HPCAL1 (UniProt P37235)
inactive: [1] 0.007 | [2] -0.011 | [3] 0.047 | [4] -0.011 | [5] 0.032

FIBP (UniProt O43427)
inactive: [1] 0.091 | [2] 0.152 | [3] 0.042 | [4] -0.105 | [5] -0.011

HEXB (UniProt P07686)
inactive: [1] 0.028 | [2] 0.005 | [3] 0.064 | [4] -0.008 | [5] 0.016

GLB1 (UniProt P16278)
Sequence of UniProt P16278 (P16278 whole entry, looked up): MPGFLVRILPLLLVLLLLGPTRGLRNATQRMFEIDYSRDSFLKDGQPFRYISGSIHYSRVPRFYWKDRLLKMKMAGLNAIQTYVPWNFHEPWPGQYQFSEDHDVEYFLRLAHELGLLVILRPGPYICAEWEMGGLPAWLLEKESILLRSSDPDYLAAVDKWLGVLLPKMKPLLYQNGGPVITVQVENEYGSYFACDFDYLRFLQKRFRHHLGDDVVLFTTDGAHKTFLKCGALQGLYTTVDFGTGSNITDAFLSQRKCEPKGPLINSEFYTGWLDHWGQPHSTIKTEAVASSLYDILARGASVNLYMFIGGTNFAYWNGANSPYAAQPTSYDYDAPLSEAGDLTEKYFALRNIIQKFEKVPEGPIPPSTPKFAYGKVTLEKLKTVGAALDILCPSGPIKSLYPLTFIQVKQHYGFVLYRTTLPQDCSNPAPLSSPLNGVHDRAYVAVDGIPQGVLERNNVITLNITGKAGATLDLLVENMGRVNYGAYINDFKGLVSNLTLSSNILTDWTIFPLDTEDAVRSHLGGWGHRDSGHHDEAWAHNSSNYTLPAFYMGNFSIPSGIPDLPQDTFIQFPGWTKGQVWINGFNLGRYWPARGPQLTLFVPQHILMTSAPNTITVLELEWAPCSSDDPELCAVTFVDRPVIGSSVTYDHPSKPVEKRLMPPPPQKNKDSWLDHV
inactive: [1] 0.042 | [2] -0.065 | [3] 0.011 | [4] -0.043 | [5] 0.026

GCLM (UniProt P48507)
inactive: [1] -0.014 | [2] 0.062 | [3] 0.108 | [4] 0 | [5] -0.053

HMGN1 (UniProt P05114)
inactive: [1] 0.042 | [2] -0.023 | [3] -0.119 | [4] 0.027 | [5] 0.048

GNAS (UniProt Q5JWF2)
inactive: [1] 0.016 | [2] -0.008 | [3] 0.045 | [4] -0.038 | [5] 0.013

FBXO9 (UniProt Q9UK97)
inactive: [1] -0.011 | [2] 0.23 | [3] 0.016 | [4] 0.161 | [5] 0.07

GLUL (UniProt P15104)
Sequence of UniProt P15104 (P15104 whole entry, looked up): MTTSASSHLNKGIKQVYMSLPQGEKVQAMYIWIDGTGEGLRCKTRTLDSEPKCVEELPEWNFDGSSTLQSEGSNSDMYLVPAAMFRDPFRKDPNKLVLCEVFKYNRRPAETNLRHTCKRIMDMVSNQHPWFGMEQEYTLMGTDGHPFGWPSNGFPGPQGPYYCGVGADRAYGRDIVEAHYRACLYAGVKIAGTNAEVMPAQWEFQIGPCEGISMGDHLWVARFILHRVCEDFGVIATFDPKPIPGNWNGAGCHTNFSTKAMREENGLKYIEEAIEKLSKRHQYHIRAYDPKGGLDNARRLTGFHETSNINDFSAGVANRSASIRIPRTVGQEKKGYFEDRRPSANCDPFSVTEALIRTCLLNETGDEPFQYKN
inactive: [1] -0.015 | [2] 0.005 | [3] 0 | [4] -0.007 | [5] 0.02

GLS (UniProt O94925)
inactive: [1] -0.022 | [2] 0.114 | [3] 0.138 | [4] 0.013 | [5] 0.082

HDAC6 (UniProt Q9UBN7)
Sequence of UniProt Q9UBN7 (Q9UBN7 whole entry, looked up): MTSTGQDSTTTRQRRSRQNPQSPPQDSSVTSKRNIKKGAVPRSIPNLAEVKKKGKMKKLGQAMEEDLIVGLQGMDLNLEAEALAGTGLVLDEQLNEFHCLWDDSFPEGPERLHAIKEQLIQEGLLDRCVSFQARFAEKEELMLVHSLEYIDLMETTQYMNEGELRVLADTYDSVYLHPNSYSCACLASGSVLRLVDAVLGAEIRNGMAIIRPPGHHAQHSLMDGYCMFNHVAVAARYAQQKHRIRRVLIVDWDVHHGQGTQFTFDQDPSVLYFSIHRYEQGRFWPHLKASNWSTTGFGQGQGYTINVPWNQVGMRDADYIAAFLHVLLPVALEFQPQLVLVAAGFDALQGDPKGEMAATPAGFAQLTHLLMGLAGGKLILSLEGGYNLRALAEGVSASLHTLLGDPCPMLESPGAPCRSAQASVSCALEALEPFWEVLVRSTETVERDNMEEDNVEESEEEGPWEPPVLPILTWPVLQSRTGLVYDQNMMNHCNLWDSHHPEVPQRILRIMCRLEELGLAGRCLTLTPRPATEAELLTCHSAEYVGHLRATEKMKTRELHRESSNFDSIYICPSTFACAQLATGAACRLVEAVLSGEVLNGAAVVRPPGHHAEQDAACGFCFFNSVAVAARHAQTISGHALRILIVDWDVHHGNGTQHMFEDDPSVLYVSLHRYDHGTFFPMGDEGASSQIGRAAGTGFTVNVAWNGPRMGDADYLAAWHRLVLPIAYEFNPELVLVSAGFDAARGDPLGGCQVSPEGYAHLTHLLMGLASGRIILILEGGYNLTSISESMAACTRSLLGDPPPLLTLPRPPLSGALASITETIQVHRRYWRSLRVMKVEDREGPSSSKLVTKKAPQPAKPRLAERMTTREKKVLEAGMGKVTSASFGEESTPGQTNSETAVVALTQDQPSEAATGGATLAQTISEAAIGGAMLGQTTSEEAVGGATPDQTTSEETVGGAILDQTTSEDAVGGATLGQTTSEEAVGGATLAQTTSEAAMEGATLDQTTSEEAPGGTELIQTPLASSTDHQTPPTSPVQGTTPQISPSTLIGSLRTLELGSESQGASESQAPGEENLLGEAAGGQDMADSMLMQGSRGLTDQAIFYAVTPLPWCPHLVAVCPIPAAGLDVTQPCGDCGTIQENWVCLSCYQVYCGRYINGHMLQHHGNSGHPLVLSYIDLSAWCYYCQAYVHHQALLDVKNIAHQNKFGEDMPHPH
inactive: [1] 0.159 | [2] 0.008 | [3] -0.001 | [4] -0.002 | [5] 0.009

GSTT1 (UniProt P30711)
inactive: [1] 0.032 | [2] 0.121 | [3] 0.165 | [4] -0.146 | [5] 0.026

IFT80 isoform 3 (UniProt Q9P2H3)
inactive: [1] -0.011 | [2] 0.052 | [3] 0.083 | [4] -0.036 | [5] -0.027

FDPS (UniProt P14324)
Sequence of UniProt P14324 (P14324 whole entry, looked up): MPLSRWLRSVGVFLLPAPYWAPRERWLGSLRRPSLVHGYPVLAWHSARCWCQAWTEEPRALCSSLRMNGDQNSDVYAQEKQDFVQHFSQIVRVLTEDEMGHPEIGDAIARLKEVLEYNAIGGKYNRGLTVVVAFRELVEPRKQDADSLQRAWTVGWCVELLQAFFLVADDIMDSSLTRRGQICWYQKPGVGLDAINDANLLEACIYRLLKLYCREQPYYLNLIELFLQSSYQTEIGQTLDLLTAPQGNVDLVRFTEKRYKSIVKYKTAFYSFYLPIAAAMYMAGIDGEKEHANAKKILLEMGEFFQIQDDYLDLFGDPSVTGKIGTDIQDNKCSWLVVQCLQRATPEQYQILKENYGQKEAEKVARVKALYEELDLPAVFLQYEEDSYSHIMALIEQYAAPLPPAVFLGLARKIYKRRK
inactive: [1] -0.328 | [2] 0.063 | [3] 0.143 | [4] 0.001 | [5] -0.121

HIST2H2BF isoform 2 (UniProt Q5QNW6)
inactive: [1] 0.148 | [2] -0.273 | [3] -0.29 | [4] -0.082 | [5] 0.125

HDGFL2 (UniProt Q7Z4V5)
inactive: [1] -0.043 | [2] 0.007 | [3] -0.03 | [4] -0.012 | [5] 0.065

GTF2B (UniProt Q00403)
inactive: [1] -0.036 | [2] 0.007 | [3] 0.154 | [4] 0.017 | [5] -0.002

IFITM3 (UniProt Q01628)
inactive: [1] 0.038 | [2] -0.024 | [3] -0.06 | [4] 0.081 | [5] -0.014

FARS2 (UniProt O95363)
inactive: [1] -0.021 | [2] 0.022 | [3] 0.006 | [4] 0.069 | [5] -0.018

GTF3C4 (UniProt Q9UKN8)
inactive: [1] 0.027 | [2] 0.065 | [3] 0.143 | [4] 0.02 | [5] 0.025

IFRD1 (UniProt O00458)
inactive: [1] -0.011 | [2] -0.069 | [3] 0.049 | [4] 0.02 | [5] 0.004

GGT7 (UniProt Q9UJ14)
inactive: [1] 0.028 | [2] -0.055 | [3] -0.069 | [4] 0.026 | [5] 0.032

FERMT3 (UniProt Q86UX7)
inactive: [1] -0.026 | [2] 0.066 | [3] 0.053 | [4] -0.018 | [5] -0.019

HNRNPC isoform 2 (UniProt P07910)
inactive: [1] 0.102 | [2] -0.441 | [3] -0.171 | [4] 0.07 | [5] 0.139

IFRD2 isoform 2 (UniProt Q12894)
Sequence of UniProt Q12894 (Q12894 whole entry, looked up): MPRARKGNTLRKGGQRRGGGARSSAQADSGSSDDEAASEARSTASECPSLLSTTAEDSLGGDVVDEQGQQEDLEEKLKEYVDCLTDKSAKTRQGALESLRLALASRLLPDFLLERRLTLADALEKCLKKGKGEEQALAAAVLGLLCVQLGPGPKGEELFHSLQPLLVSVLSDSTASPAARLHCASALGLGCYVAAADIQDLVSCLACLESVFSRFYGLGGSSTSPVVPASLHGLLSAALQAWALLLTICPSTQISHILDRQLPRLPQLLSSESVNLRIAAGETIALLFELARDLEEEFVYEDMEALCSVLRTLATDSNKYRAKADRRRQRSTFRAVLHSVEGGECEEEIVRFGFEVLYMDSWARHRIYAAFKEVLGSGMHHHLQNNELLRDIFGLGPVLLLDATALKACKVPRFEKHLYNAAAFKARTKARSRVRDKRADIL
inactive: [1] -0.013 | [2] -0.091 | [3] -0.055 | [4] 0.063 | [5] 0.061

GSTO1 (UniProt P78417)
Sequence of UniProt P78417 (P78417 whole entry, looked up): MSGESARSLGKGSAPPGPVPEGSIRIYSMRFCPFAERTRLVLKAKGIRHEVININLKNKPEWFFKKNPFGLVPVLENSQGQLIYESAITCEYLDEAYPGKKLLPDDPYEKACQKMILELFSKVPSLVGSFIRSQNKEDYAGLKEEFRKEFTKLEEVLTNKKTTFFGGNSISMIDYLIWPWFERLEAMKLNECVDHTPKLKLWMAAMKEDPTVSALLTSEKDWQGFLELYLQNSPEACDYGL
inactive: [1] -0.024 | [2] 0.028 | [3] -0.002 | [4] -0.013 | [5] 0.007

GLA (UniProt P06280)
Sequence of UniProt P06280 (P06280 whole entry, looked up): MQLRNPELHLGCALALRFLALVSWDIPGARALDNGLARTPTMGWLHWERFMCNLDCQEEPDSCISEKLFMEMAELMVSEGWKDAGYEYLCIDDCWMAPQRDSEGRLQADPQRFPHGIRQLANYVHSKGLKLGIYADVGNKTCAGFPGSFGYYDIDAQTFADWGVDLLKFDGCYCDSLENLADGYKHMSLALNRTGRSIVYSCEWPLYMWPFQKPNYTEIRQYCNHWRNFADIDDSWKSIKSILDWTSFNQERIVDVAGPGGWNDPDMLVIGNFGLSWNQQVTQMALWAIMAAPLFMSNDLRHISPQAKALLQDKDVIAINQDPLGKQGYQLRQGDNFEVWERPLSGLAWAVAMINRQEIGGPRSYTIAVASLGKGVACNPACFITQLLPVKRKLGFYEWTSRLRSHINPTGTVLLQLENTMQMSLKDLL
inactive: [1] 0.019 | [2] -0.019 | [3] -0.01 | [4] 0.007 | [5] 0.017

FRA10AC1 isoform 3 (UniProt Q70Z53)
inactive: [1] -0.03 | [2] 0.005 | [3] 0.055 | [4] 0.069 | [5] 0.073

FNTA (UniProt P49354)
inactive: [1] -0.009 | [2] -0.024 | [3] 0.02 | [4] 0.04 | [5] -0.009

GPD1 (UniProt P21695)
inactive: [1] 0.095 | [2] 0.028 | [3] 0.123 | [4] -0.019 | [5] -0.238

FUBP3 (UniProt Q96I24)
inactive: [1] 0.009 | [2] 0.002 | [3] 0.017 | [4] 0.065 | [5] 0.006

HRC (UniProt P23327)
inactive: [1] 0.026 | [2] -0.042 | [3] 0.055 | [4] 0.014 | [5] 0.033

GUK1 isoform 2 (UniProt Q16774)
inactive: [1] -0.042 | [2] 0.003 | [3] 0.084 | [4] -0.021 | [5] 0.031

FBL (UniProt P22087)
Sequence of UniProt P22087 (P22087 whole entry, looked up): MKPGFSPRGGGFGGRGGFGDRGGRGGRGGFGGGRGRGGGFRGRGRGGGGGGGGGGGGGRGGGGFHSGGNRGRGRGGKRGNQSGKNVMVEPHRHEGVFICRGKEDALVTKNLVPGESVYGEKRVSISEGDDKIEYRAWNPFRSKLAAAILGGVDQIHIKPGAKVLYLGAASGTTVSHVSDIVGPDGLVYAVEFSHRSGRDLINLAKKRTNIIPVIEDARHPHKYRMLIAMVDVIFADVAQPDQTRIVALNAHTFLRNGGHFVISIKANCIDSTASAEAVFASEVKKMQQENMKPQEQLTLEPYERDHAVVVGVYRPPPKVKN
inactive: [1] 0.095 | [2] -0.267 | [3] -0.126 | [4] 0.18 | [5] 0.074

GSK3A (UniProt P49840)
Sequence of UniProt P49840 (P49840 whole entry, looked up): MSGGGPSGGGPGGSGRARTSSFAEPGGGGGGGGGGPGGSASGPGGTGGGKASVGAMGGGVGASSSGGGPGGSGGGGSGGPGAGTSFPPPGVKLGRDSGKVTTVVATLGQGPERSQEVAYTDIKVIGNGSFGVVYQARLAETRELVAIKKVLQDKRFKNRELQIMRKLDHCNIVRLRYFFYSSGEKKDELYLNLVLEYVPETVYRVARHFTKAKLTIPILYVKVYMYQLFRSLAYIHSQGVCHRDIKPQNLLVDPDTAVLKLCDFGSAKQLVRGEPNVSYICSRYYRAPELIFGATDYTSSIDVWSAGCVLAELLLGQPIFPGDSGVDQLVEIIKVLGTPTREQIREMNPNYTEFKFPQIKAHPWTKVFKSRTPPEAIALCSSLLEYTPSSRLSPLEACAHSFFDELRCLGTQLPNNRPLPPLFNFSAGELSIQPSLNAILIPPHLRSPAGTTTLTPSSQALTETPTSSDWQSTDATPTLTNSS
inactive: [1] 0.006 | [2] 0.099 | [3] 0.02 | [4] -0.014 | [5] -0.034

HIST2H3A (UniProt Q71DI3)
inactive: [1] 0.068 | [2] -0.153 | [3] -0.266 | [4] -0.221 | [5] 0.192

HNRNPUL2 (UniProt Q1KMD3)
inactive: [1] 0.054 | [2] -0.05 | [3] -0.041 | [4] 0.105 | [5] 0.04

GMEB2 (UniProt Q9UKD1)
inactive: [1] 0.037 | [2] 0.073 | [3] 0.068 | [4] -0.007 | [5] -0.016

GOLGA8R (UniProt I6L899)
inactive: [1] 0.106 | [2] 0.211 | [3] 0.326 | [4] 0.043 | [5] -0.003

FKBP4 (UniProt Q02790)
inactive: [1] -0.032 | [2] 0.042 | [3] 0.037 | [4] 0.004 | [5] -0.029

IDH3A (UniProt P50213)
inactive: [1] -0.029 | [2] 0.018 | [3] 0.026 | [4] -0.025 | [5] -0.005

GOLPH3 (UniProt Q9H4A6)
inactive: [1] -0.035 | [2] 0.06 | [3] 0.04 | [4] -0.077 | [5] -0.021

GCSH (UniProt P23434)
Sequence of UniProt P23434 (P23434 whole entry, looked up): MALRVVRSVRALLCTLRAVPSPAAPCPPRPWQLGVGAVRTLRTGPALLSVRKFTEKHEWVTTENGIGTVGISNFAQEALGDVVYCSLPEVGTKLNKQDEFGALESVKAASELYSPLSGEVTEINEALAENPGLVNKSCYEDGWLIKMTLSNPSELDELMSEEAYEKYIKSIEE
inactive: [1] 0.029 | [2] -0.004 | [3] -0.043 | [4] 0 | [5] 0.043

HNRNPF (UniProt P52597)
inactive: [1] -0.032 | [2] -0.049 | [3] -0.019 | [4] -0.02 | [5] -0.017

GLRX3 (UniProt O76003)
inactive: [1] 0.04 | [2] 0.072 | [3] 0.072 | [4] -0.033 | [5] -0.018

HADHA (UniProt P40939)
inactive: [1] -0.218 | [2] 0.254 | [3] 0.214 | [4] 0.256 | [5] -0.051

GALNT4 (UniProt Q8N4A0)
inactive: [1] 0.007 | [2] 0.062 | [3] 0.109 | [4] -0.033 | [5] -0.002

FKBP3 (UniProt Q00688)
inactive: [1] 0.014 | [2] 0.003 | [3] 0.01 | [4] 0.011 | [5] -0.016

HBQ1 (UniProt P09105)
inactive: [1] 0.023 | [2] 0.135 | [3] 0.092 | [4] -0.147 | [5] -0.037

HBA1 (UniProt P69905)
Sequence of UniProt P69905 (P69905 whole entry, looked up): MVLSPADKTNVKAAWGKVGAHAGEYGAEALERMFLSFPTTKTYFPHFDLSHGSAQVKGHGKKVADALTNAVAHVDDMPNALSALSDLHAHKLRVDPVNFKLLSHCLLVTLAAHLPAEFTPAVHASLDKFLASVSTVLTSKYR
inactive: [1] -0.003 | [2] 0.163 | [3] 0.005 | [4] -0.167 | [5] -0.023
